Tested on: Vero E6 infected with SARS-CoV-2
Assay: inhibition of SARS-CoV-2 cytopathic effect; higher = more antiviral protection, active = above 15
Settings: 48 h

Measured: inhibition of SARS-CoV-2 cytopathic effect

CNC(=O)ON(C(C)=O)C(=O)NC [caracemide]
inactive: 1 nM -4.06% | 8.33 nM -3.46% | 100 nM 0.29% | 833.33 nM -1.19% | 10000 nM 8.36%

N#Cc1c(Oc2ccc(F)c(NC(=O)Cc3cccc(C(F)(F)F)c3)c2)ccc2nc(NC(=O)C3CC3)sc12
inactive: 1 nM 0.58% | 8.33 nM 2.74% | 100 nM 2.56% | 833.33 nM 0.34% | 10000 nM -7.91%

O=C(Nc1ccccc1)[C@]12C[C@H]1/C(=N\O)c1ccccc1O2
inactive: 1 nM 1.02% | 8.33 nM 3.35% | 100 nM -0.61% | 833.33 nM -0.42% | 10000 nM 1.97%

O=C(/C=C/c1ccc(CN(CCO)CCc2c[nH]c3ccccc23)cc1)NO [dacinostat]
inactive: 1 nM -2.47% | 8.33 nM -2.54% | 100 nM -6.55% | 833.33 nM -21.1% | 10000 nM -23.2%

CCCC(C)C1(CC)C(=O)NC(=S)NC1=O (stereo not given) [thiopental]
inactive: 1 nM -0.77% | 8.33 nM 0.01% | 100 nM 0.2% | 833.33 nM 1.29% | 10000 nM 0.45%

CC(=O)[C@]1(O)Cc2c(O)c3c(c(O)c2[C@@H](O[C@H]2C[C@H](N)[C@H](O)[C@H](C)O2)C1)C(=O)c1ccccc1C3=O [idarubicin]
inactive: 1 nM -0.73% | 8.33 nM 1.96% | 100 nM -0.94% | 833.33 nM -13.1% | 10000 nM -6.65%

C[N+](C)(C)CCCCCCCCCC[N+](C)(C)C [decamethonium]
inactive: 1 nM -3.35% | 8.33 nM -4.24% | 100 nM -5.16% | 833.33 nM -3.23% | 10000 nM -1.94%

COc1ccc(C(=O)C2CCN(CC(=O)N(Cc3nc4c(c(=O)[nH]3)COCC4)CC3CC3)CC2)cc1
inactive: 1 nM 1.44% | 8.33 nM -0.07% | 100 nM -1.36% | 833.33 nM 1.12% | 10000 nM -1.65%

CC(C)(COP(=O)(O)OP(=O)(O)OC[C@H]1O[C@@H](n2cnc3c(N)ncnc32)[C@H](O)[C@@H]1OP(=O)(O)O)[C@@H](O)C(=O)NCCC(=O)NCCS [coenzyme-A]
inactive: 1 nM -2.14% | 8.33 nM 0.97% | 100 nM 2.41% | 833.33 nM 1.91% | 10000 nM 2.93%

CN1[C@@H]2CC[C@H]1C[C@@H](OC(c1ccccc1)c1ccccc1)C2 [benztropine-mesylate]
inactive: 1 nM 1.74% | 8.33 nM -0.55% | 100 nM 1.26% | 833.33 nM -8.96% | 10000 nM -7.74%

CN(C)Cc1ccc(S(=O)(=O)n2ccc(/C=C/C(=O)NO)c2)cc1 [resminostat]
inactive: 1 nM 0.52% | 8.33 nM -2.34% | 100 nM -0.22% | 833.33 nM -9.24% | 10000 nM -24.5%

C[C@@H]1C[C@H]2[C@@H]3C[C@H](F)C4=CC(=O)C=C[C@]4(C)[C@@]3(Cl)[C@@H](O)C[C@]2(C)[C@H]1C(=O)COC(=O)C(C)(C)C [clocortolone-pivalate]
inactive: 1 nM 0.49% | 8.33 nM 2.86% | 100 nM -2.33% | 833.33 nM 1.18% | 10000 nM -2.12%

COc1cc2ncn(-c3cc(OCc4ccccc4C(F)(F)F)c(C(N)=O)s3)c2cc1OC
inactive: 1 nM -9.5% | 8.33 nM -5.03% | 100 nM -7.65% | 833.33 nM -5.41% | 10000 nM -1.95%

c1ccc2c(c1)CCC[C@H]2Nc1nc2ccccc2[nH]1
inactive: 1 nM 2.74% | 8.33 nM 2.66% | 100 nM 1.8% | 833.33 nM -1.92% | 10000 nM -0.48%

CCN(CC)CCCCC1CCN(CC(=O)N2c3ccccc3C(=O)Nc3cccnc32)CC1
inactive: 1 nM -0.6% | 8.33 nM 0.18% | 100 nM -0.52% | 833.33 nM -1.51% | 10000 nM -4.44%

Cc1cccc(Nc2ccccc2C(=O)O)c1C [mefenamic-acid]
inactive: 1 nM -0.88% | 8.33 nM 1.67% | 100 nM 1.5% | 833.33 nM -1.03% | 10000 nM -0.56%

C[C@]12CCC(=O)C=C1CC[C@@H]1[C@@H]2CC[C@@]2(C)[C@H]1CC[C@]2(C)O [17-alpha-Methyltestosterone]
inactive: 1 nM 0.59% | 8.33 nM 1.3% | 100 nM -0.05% | 833.33 nM 1.19% | 10000 nM 1.92%

COc1ccc(CN2CCN(C(c3ccc(F)cc3)c3ccc(F)cc3)CC2)c(OC)c1OC [lomerizine]
inactive: 1 nM 1.2% | 8.33 nM -4.42% | 100 nM -2.46% | 833.33 nM -4.97% | 10000 nM -3.64%

CC(C)Cn1cnc2c1c(=O)n(C)c(=O)n2C [isbufylline]
inactive: 1 nM -1.81% | 8.33 nM 0.75% | 100 nM 0.2% | 833.33 nM -0.05% | 10000 nM 1.65%

C[C@H]1c2cccc(O)c2C(=O)C2=C(O)[C@]3(O)C(=O)C(C(N)=O)=C(O)[C@@H](N(C)C)[C@@H]3[C@@H](O)[C@@H]21 [doxycycline]
inactive: 1 nM -1.68% | 8.33 nM -0.605% | 100 nM 0.42% | 833.33 nM 0.08% | 10000 nM -0.76%

C=C1CC[C@@]2(O)[C@H]3Cc4ccc(O)c5c4[C@@]2(CCN3CC2CC2)[C@H]1O5 [nalmefene]
inactive: 1 nM 1.67% | 8.33 nM 1.64% | 100 nM 2.15% | 833.33 nM -1.46% | 10000 nM -3.45%

CC(C)NC[C@@H](O)c1ccc(O)c(O)c1 (racemic) [isoprenaline]
inactive: 1 nM 1.39% | 8.33 nM -0.18% | 100 nM -0.08% | 833.33 nM 0.77% | 10000 nM -2.47%

OC[C@H]1O[C@H](O[C@]2(CCl)O[C@H](CCl)[C@@H](O)[C@@H]2O)[C@H](O)[C@@H](O)[C@H]1Cl [sucralose]
inactive: 1 nM 0.95% | 8.33 nM 0.58% | 100 nM 0.66% | 833.33 nM -0.54% | 10000 nM -0.48%

NC(N)=Nc1nc(CSCC/C(N)=N/S(N)(=O)=O)cs1 [Famotidine]
inactive: 1 nM 1.28% | 8.33 nM 0.44% | 100 nM -0.39% | 833.33 nM -0.03% | 10000 nM -0.45%

Cc1c(C(=O)NN2CCCCC2)nn(-c2ccc(Cl)cc2Cl)c1-c1ccc(I)cc1
inactive: 1 nM 0.54% | 8.33 nM -3.71% | 100 nM 3.18% | 833.33 nM 1.67% | 10000 nM 2.28%

CC(=O)NC1N=C(c2ccccc2)c2ccccc2NC1=O (stereo not given)
inactive: 1 nM 0.39% | 8.33 nM 1.87% | 100 nM -0.74% | 833.33 nM 0.99% | 10000 nM -0.69%

COc1c(C)c(C(=O)c2ccc(N)c(C(=O)O)c2)n2ccccc12
inactive: 1 nM -2.54% | 8.33 nM 1.8% | 100 nM 0.21% | 833.33 nM -1.06% | 10000 nM -1.34%

C[C@@H]1COCCN1c1cc(=O)n2c(n1)N(Cc1cncc(Cl)c1)[C@H](C(F)(F)F)CC2
inactive: 1 nM -2.96% | 8.33 nM 2.22% | 100 nM -0.24% | 833.33 nM 7.24%
active: 10000 nM 44.4%

Cc1ncc(-c2csc(N=C(N)N)n2)[nH]1 [zaltidine]
inactive: 1 nM 2.21% | 8.33 nM -0.85% | 100 nM -3.06% | 833.33 nM -1.56% | 10000 nM -0.54%

CC(C)(O)CC(=O)NCCn1ccc2ncnc(Nc3ccc(Oc4cccc(C(F)(F)F)c4)c(Cl)c3)c21
inactive: 1 nM 4.78% | 8.33 nM 7.81% | 100 nM 3.51% | 833.33 nM -7.39% | 10000 nM -14.1%

CNCC[C@@H](Oc1ccccc1C)c1ccccc1 [atomoxetine]
inactive: 1 nM 1.13% | 8.33 nM 1.43% | 100 nM 3.37% | 833.33 nM 2.34% | 10000 nM -2.83%

CCCN1CCCC[C@H]1C(=O)Nc1c(C)cccc1C [ropivacaine]
inactive: 1 nM 1.32% | 8.33 nM 1.42% | 100 nM 2.5% | 833.33 nM 3.09% | 10000 nM -1.63%

CC(C)CC(=O)N[C@H](C(=O)N[C@H](C(=O)N[C@@H](CC(C)C)[C@@H](O)CC(=O)N[C@@H](C)C(=O)N[C@@H](CC(C)C)[C@@H](O)CC(=O)O)C(C)C)C(C)C [pepstatin]
inactive: 1 nM 1.4% | 8.33 nM 0.77% | 100 nM -0.17% | 833.33 nM -1.52% | 10000 nM -4.53%

CN[C@H](CNC(=O)N1CCC[C@@H]([C@@H](OCCNC(=O)OC)c2cccc(Cl)c2)C1)C[C@H]1CCCOC1
inactive: 1 nM 1.34% | 8.33 nM -1.3% | 100 nM 1.14% | 833.33 nM -0.1% | 10000 nM 3.16%

C[C@@H]1C(=O)O[C@H]2C[C@@]34[C@H]5C[C@@H](C(C)(C)C)[C@]36[C@@H](OC(=O)[C@@H]6O)O[C@@]4(C(=O)O5)[C@]21O [Ginkgolide A]
inactive: 1 nM 3.54% | 8.33 nM 2.25% | 100 nM 2.7% | 833.33 nM 1.3% | 10000 nM -1.89%

Clc1cccc(Cl)c1CSc1nnc(-c2cnccn2)s1 [yoda-1]
inactive: 1 nM 1.9% | 8.33 nM 3.59% | 100 nM -0.57% | 833.33 nM 2.67% | 10000 nM 9.5%

O=C1NC(=O)/C(=C/c2ccc3c(c2)OC(F)(F)O3)S1
inactive: 1 nM 2.29% | 8.33 nM 1.22% | 100 nM -6.83% | 833.33 nM -7.64% | 10000 nM -7.56%

CN(C)c1nc(N)c(C(=O)Nc2cccnc2)nc1Cl
inactive: 1 nM 1.28% | 8.33 nM 4.72% | 100 nM -0.62% | 833.33 nM 4.15% | 10000 nM 0.82%
